Rows were chosen to be rich in hits. Some 27% of all compounds tested hit in one or more screens of this group.
CYP2C9 activ: CYP2C9 (human) activation. activation factor at 5 µM. P11712. recombinant CYP2C9, luciferin-H conversion, luminescence; active compounds read high; factor 1 = untreated enzyme, 0 = blocked. 1.4% of 96,000 active;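 active = activation factor of 2 or more for CYP2C9 at a 5 µM dose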;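 note: 0 = sulfaphenazole-blocked wells and 1 = vehicle-only wells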
CYP2C19 activ: increases human CYP2C19 enzyme activity. 96,000 tested, under 10 active. P33261. AID 1025. recombinant CYP2C19, luciferin-H EGE luminescence; active compounds read high; 0 = fully inhibited enzyme, 1 = untreated enzyme. activation factor at 5 µM;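 active = activation factor of at least 2 at 5 µM in the primary screen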;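 note: 0 = wells with 2.5 mM tranylcypromine and 1 = vehicle-only wells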
sEH act: activators of human soluble epoxide hydrolase; purified human sEH enzymatic activity, activator screen; activation, % at 2 µM; AID 717; P34913; 0.04% of 91,000 active; in the data active = activation above about 37%
Target sequence (P34913 whole entry, looked up): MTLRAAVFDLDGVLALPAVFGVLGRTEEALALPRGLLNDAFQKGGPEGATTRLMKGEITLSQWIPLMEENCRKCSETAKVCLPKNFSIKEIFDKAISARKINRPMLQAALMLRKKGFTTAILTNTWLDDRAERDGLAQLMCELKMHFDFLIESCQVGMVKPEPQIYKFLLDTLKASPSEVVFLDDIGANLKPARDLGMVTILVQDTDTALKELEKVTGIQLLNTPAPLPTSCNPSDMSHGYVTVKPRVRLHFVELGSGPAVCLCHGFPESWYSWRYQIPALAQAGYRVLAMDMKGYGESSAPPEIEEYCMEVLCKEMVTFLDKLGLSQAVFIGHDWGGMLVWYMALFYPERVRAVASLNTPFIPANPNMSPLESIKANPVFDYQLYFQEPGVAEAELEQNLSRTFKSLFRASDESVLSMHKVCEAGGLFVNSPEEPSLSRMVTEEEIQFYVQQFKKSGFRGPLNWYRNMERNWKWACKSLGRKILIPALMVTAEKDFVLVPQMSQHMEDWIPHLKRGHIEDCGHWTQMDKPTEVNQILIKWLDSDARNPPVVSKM
CYP2C9 inh: inhibitors of human CYP2C9. CYP2C9 Supersomes, luciferin-H conversion, luminescence. P11712. inhibition, % at 5 µM. 20% of 96,000 active;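 active = blocking of liver enzyme CYP2C9 beyond about 50% at 5 µM, limit read from the data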
sEH inhibitor: inhibitors of human soluble epoxide hydrolase; P34913; AID 707; inhibition, % at 2 µM; 0.34% of 91,000 active; recombinant human sEH enzymatic activity assay; in the data active = inhibition above about 80%
CYP2C19 inhib: inhibitors of human CYP2C19. P33261. CYP2C19 Supersomes, luciferin-H EGE luminescence, 30 min. inhibition, % at 5 µM. 21% of 96,000 active;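 active = CYP2C19 inhibition above a set limit at 5 µM in the primary screen, cut at about 50% in these data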;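 note: plate controls were negative control wells for no effect and 2.5 mM tranylcypromine positive control for full effect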
Active calls of the source: *; nt = no result shown.

SMILES | CYP2C9 activ | CYP2C19 activ | sEH act | CYP2C9 inh | sEH inhibitor | CYP2C19 inhib
O=C(CN1CCN(Cc2ccccc2Cl)C1=O)NC1CCCCCC1 | 1.8 | 0.4 | -78 | -80 | 78 | 60*
CC(=O)OC(C(=O)NC1CCCCC1)c1ccc(Cl)cc1 (centres undefined) | 1.5 | 0.8 | 17 | -50 | -15 | 17
CCOC(=O)C1CCN(S(=O)(=O)Cc2ccccc2)CC1 | 0.3 | 0.6 | 10 | 69* | -12 | 45
O=C1CCCc2nc3nc4ccccc4n3cc21 | 1.2 | 1.2 | -12 | -24 | 13 | -18
Cc1c(N=C/C=C2\N(C)c3ccccc3C2(C)C)c(=O)n(-c2ccccc2)n1C | 1.1 | 0.3 | 6 | -10 | -10 | 74*
COCCNC(=O)CN1CCC(n2c(C)nc3cc(C(F)(F)F)ccc32)CC1 | 1 | 0.8 | nt | 4 | nt | 16
CN(C)CCNS(=O)(=O)c1ccc(Cl)cc1 | nt | nt | -13 | nt | 15 | nt
O=C(NC(=O)N1CCN(c2cccc(Cl)c2)CC1)c1ccccc1 | 0.8 | 0.8 | 4 | 19 | 1 | 18
O=C(NCCCN1CCOCC1)[C@@H]1CSC2c3ccccc3C(=O)N21 (some centres undefined) | 1.2 | 1.1 | 0 | -18 | 1 | -6
Cc1ccc(-n2ncc(N(C)C)c(Cl)c2=O)cc1 | 1.1 | 0.9 | -12 | -5 | 14 | 15
CCOC(=O)CN(C(=O)CNC(=O)c1cccs1)C(C(=O)NC1CCCC1)c1cccnc1 (centres undefined) | 0.9 | 0.8 | -12 | 12 | 12 | 17
COc1ccc(C(=O)N2CCCC2)cc1S(=O)(=O)N1CCOCC1 | 1.3 | 1.2 | 6 | -26 | 0 | -19
COc1ccccc1CNC(=O)C1CC(c2cccc([N+](=O)[O-])c2)=NO1 (centres undefined) | 2.5* | 0.7 | -15 | -150 | 16 | 30
O=C(OCC(=O)N1CCN(c2ccccc2)CC1)c1ccc2ccccc2n1 | 2.3* | 1 | nt | -130 | nt | -1
COc1ccc(-n2c(SCC(N)=O)nc3nc4c(cc3c2=O)COC(C)(C)C4)cc1 | 0.9 | 1 | 8 | 8 | -7 | -5
Cc1ccc(C)c(S(=O)(=O)N2CCN(CC(=O)N3CCc4ccccc4C3)CC2)c1 | 3.4* | 0.2 | -2 | -242 | 1 | 81*
O=C(COC(=O)CCOc1ccccc1)NCc1ccco1 | 0.6 | 0.9 | 6 | 38 | -6 | 9
COc1cc(C2NC(=O)c3ccccc3O2)cc(OC)c1OC (centres undefined) | 0.6 | 0.1 | 1 | 38 | -3 | 94*
CCCOC(=O)CSC1=C(C#N)C(c2ccccc2OCC)C(C#N)C(=O)N1 (centres undefined) | 0.3 | 0.6 | 7 | 67* | -6 | 43
COc1ccc(-n2c(-c3ccccc3)cc3c2CCCC3=O)cc1 | 0.7 | 0.2 | 6 | 26 | -3 | 76*
CCn1nnc(-c2ccccc2NS(=O)(=O)c2ccc(S(=O)(=O)N(C)C3CCCCC3)cc2)n1 | 0.2 | 0.8 | -16 | 84* | 15 | 17
CCO/C(C)=C1\C(=O)Nc2ccccc21 | 1.1 | 1.2 | -12 | -9 | 15 | -19
COc1ccc2c(c1)c(N=O)c(O)n2C | 0.6 | 0.6 | 15 | 37 | -16 | 39
Cn1nc(-c2ccc(N3CCOCC3)c(NS(=O)(=O)c3ccccc3)c2)c2ccccc2c1=O | 0.8 | 0.5 | -4 | 16 | 6 | 53*
CCOC(=O)c1cc(-c2nnc(SCC(=O)Nc3ccc(F)cc3)o2)c(C)nc1C | 0.5 | 0.8 | nt | 51* | nt | 20
SMILES | CYP2C9 activ | CYP2C19 activ | sEH act | CYP2C9 inh | sEH inhibitor | CYP2C19 inhib
COc1ccc(NS(=O)(=O)c2ccc(OC)c3ccccc23)cn1 | 0.1 | 0.8 | 15 | 85* | -16 | 17
Cc1ccc(C(N)=S)c(C)c1 | nt | nt | 5 | nt | -4 | nt
Cn1c(=O)c2c(nc(CN3CCOCC3)n2CC(O)CO)n(C)c1=O (centres undefined) | 1.1 | 1 | 8 | -7 | -7 | -3
CCCCN(C(=O)Nc1ccc(OCC)cc1)C1CCN(C(C)=O)CC1 | 0.9 | 0.8 | -4 | 11 | 8 | 16
Nc1nc(CSc2nc3ccccc3[nH]2)cs1 | 0.6 | 0.2 | 7 | 44 | -7 | 76*
CCOC(=O)C1=C(O)C(Nc2nc3ccccc3s2)(C(F)(F)F)N=C1C (centres undefined) | 0.6 | 0 | 2 | 42 | -3 | 98*
O=C(Nc1nnc(C23CC4CC(CC(C4)C2)C3)s1)c1ccc(N2C(=O)CCC2=O)cc1 | 0.9 | 1.1 | -7 | 6 | 6 | -5
CNc1nc(SCc2ccccc2Cl)nc2c1CCCC2 | 0.1 | 0 | nt | 90* | nt | 98*
COc1cc(C2C3=C(CCCC3=O)Nc3[nH]n(-c4ccccc4)c(=O)c32)ccc1O (centres undefined) | 1 | 1 | -2 | -4 | -1 | -4
CCCCSc1nc(O)c(C2OC(=O)c3c2ccc(OC)c3OC)c(=O)n1-c1ccccc1 (centres undefined) | 0.9 | 1 | 1 | 14 | 2 | 4
COc1ccc(S(=O)(=O)N(CC(=O)Nc2cc(C)on2)Cc2ccccc2)cc1 | 1 | 0.2 | 0 | 1 | -1 | 81*
O=C1C(c2ccnc3ccccc23)=C(O)c2ccccc21 | nt | nt | 9 | nt | -6 | nt
COC(=O)c1ccc2c(=O)n(Cc3ccco3)c(SCC(=O)Nc3ccccc3Cl)nc2c1 | 0.1 | 0.7 | 8 | 88* | -7 | 35
CC(C)CC(NC(=O)C(NC(=O)OC(C)(C)C)C(C)C)C(=O)N1CCCC1C(N)=O (centres undefined) | 1 | 1 | -7 | 3 | 8 | -1
Cc1cc(NC(=O)CN2CCOCC2)n(-c2nc3ccccc3s2)n1 | 0.6 | 0.9 | 9 | 40 | -11 | 8
CCCCN(C(=O)NC(=O)Nc1ccccc1OCC)S(C)(=O)=O | 0.2 | 0.5 | 1 | 79* | 0 | 54*
CCOc1ccc2c(c1)C(c1ccccc1)=NNC(c1ccccc1)=N2 | nt | nt | -7 | nt | 7 | nt
Oc1ccc(-c2onc(C(F)(F)F)c2-c2cscn2)c(O)c1 | 2.3* | 0.2 | 0 | -130 | -1 | 76*
O=C(NCc1ccc2c(c1)OCO2)c1ccc(COc2cc(Cl)ccc2Cl)o1 | 0.1 | 0.4 | -20 | 94* | 21 | 57*
COc1cc(NC(=O)CSc2nnc(C)s2)cc(OC)c1 | 0.6 | 0.5 | 7 | 38 | -7 | 52*
O=C(CCN1C(=O)C2C3C=CC(C3)C2C1=O)N1CCN(c2ccccn2)CC1 (centres undefined) | nt | nt | -3 | nt | 4 | nt
CCCC(=O)N1c2ccccc2[C@@H](N(C(C)=O)c2ccccc2)C[C@H]1C | 0.3 | 0.5 | 18 | 73* | -17 | 51*
CCOC(=O)N1CCN(C(=O)Cn2nc(C)c3sc4ccccc4c3c2=O)CC1 | 1.3 | 1.1 | nt | -30 | nt | -6
O=S(=O)(Nc1ccc(-n2cccc2)cc1)c1ccc(Cl)cc1Cl | 0 | 0 | 4 | 100* | -1 | 100*
CC1=C(C(N)=O)C(c2ccccn2)n2nc(SCc3ccccc3)nc2N1 (centres undefined) | nt | nt | 1 | nt | -3 | nt
Cc1nccn1CC(=O)O | 1 | 0.9 | nt | -1 | nt | 11

Screening results from PubChem BioAssay.
